The list is not random: actives were taken first. Their share in the collection is about 0.71%.
CBFb-RUNX1 inh – qHTS Assay for Compounds Blocking the Interaction Between CBF-beta and RUNX1 for the Treatment of Acute Myeloid Leukemia | Potency, µM (titrated, usually from 59.8 µM), without a hit: top-dose activity, negative = inhibition, actives largely listed as inhibitors | AlphaScreen CBFb-His/RUNX1-biotin binding, biochemical | Runt-related transcription factor 1 (Homo sapiens) + Core-binding factor subunit beta … | 230,000 tested, under 10 active; note: % of control where 0% means no effect
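AlphaScreen binding: CBFb-His and RUNX1-biotin (30 nM each) preincubated 20 min, compound added for 15 min, then nickel and streptavidin beads for 90 min, all at room temperature. Disruption of the interaction by any mechanism counts as activity.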
RGS12 GoLoco inh – qHTS Assay for Inhibitors of RGS12 GoLoco Motif Activity (Red Fluorophore); Guanine nucleotide-binding protein G(i) subunit alpha-1 (Homo sapiens), P63096; Gai1:RGS12 GoLoco peptide FP, rhodamine, 10 min; Potency, µM (doses to about 61.6 µM), for the others: at the top dose activity, negative = inhibition, most hits filed as inhibitors; 230,000 compounds, 0.44% hits; active = well fitted inhibition curve with a large enough effect, not every such curve was filed as active; inactive = no such curve, though single readings can be large or run the other way; note: potency is the fitted concentration of half-maximal effect; % is set by controls: 0 for no effect and ±100 for the full control effect; nearly all actives have a fitted effect of over 30% in size
Epigenetic derep – Quantitative High-Throughput Screen for Regulators of Epigenetic Control. murine LDR cells, GFP reporter derepression, 30 h. Potency, µM (doses to about 53.9 µM), for the others: at the highest dose GFP activation, most hits filed as activators. 280,000 compounds, 0.2% hits. AID 1865, 2009; note: potency is the fitted concentration of half-maximal effect; % of control where 0% means no effect; nearly all actives have a fitted effect of over 60% in size
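Murine LDR cells carrying a silenced, genomically integrated CMV-driven GFP reporter were exposed to compound for 30 hours at 37 C. After PBS washes, GFP-positive cells (20–120 um objects) were counted by laser-scanning microplate cytometry.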
TR SRC2 fluor cs – Total Fluorescence Counterscreen for Inhibitors of the Interaction of Thyroid Hormone Receptor and Steroid Receptor Coregulator 2 | TRb/SRC2 Texas Red total fluorescence interference | AID 1479, 2009 | 280,000 compounds, 0.29% hits | Potency, µM (top dose mostly 106 µM), inactives show top-dose fluorescence change, negative = quenching; active = well fitted curve in either direction with a large enough effect; inconclusive = small, poorly fitted or top-dose-only effect; note: potency is the fitted concentration of half-maximal effect; % is set by controls: 0 for no effect and ±100 for the full control effect
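Human TRb ligand-binding domain at 0.6 uM with 20 nM Texas Red SRC2 peptide in Tris buffer containing 1 uM T3 and 5% DMSO, incubated with compound 5 h at ambient temperature. Total fluorescence (555/632 nm) calculated as parallel + 2 × perpendicular.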
TRb SRC2 PPI – qHTS for Inhibitors of the Interaction of Thyroid Hormone Receptor and Steroid Receptor Coregulator 2 | TRbeta-SRC2 peptide binding, fluorescence polarization; receptor liganded with 1 µM T3 | Potency, µM (doses to about 106 µM), inactives show top-dose activity change, negative = inhibition, most hits filed as inhibitors | 280,000 compounds, 0.065% hits | AID 1469, 2008;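 note: potency is the fitted concentration of half-maximal effect; plate controls were bound peptide for no effect and peptide without receptor for full effect; nearly all actives have a fitted effect of over 50% in size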
Target sequence (P10828 whole entry, looked up): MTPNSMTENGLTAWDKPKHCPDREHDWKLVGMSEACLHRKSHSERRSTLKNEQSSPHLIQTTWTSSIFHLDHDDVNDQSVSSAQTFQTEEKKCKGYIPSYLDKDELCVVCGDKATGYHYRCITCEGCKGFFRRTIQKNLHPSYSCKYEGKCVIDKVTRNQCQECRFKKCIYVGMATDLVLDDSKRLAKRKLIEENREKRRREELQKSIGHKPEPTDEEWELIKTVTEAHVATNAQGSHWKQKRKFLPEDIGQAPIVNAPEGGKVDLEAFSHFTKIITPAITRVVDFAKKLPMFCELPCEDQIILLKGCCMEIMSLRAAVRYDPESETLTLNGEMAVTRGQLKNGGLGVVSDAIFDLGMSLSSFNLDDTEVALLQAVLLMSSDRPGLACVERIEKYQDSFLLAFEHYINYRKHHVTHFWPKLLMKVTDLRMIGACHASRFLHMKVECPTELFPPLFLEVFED
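TRb LBD 0.6 uM + Texas Red SRC2 peptide 20 nM, 1 uM T3, Tris buffer w/ 5% DMSO; compound pinned, 5 h RT; FP read ex 555/em 632; normalized to unbound and bound controls.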
Active calls of the source: *; ? = inconclusive; / = no result given; ! = repeats disagree; [ ] = another dose, or the depositor's remark. Unless noted, calls come from the whole dose curve; as a rule, active = well fitted curve in the direction sought with a large enough effect; inconclusive = small, poorly fitted or top-dose-only effect, or another doubt; inactive = no such curve, though single readings can be large; an effect the other way counts as inactive or inconclusive.

SMILES	CBFb-RUNX1 inh	RGS12 GoLoco inh	Epigenetic derep	TR SRC2 fluor cs	TRb SRC2 PPI
COc1ccc(N2CCN(C(CNC(=O)C(=O)NCc3ccc(C)cc3)c3cccnc3)CC2)cc1 (centres undefined)	/	/	0.0%	6.2%	0.6%
C=CC1=C2C=C(C3CC3)N(Cc3ccc4c(c3)OCO4)C=C2C(=O)C(C)(OC(=O)c2ccco2)C1=O (centres undefined)	-0.9%[13.1 µM]	-5.1%[14.2 µM]	/	0.6%[11.2 µM]	1.4%[11.2 µM]
CCCN1C(=O)/C(=C/C=C2\N(CC)c3ccccc3C2(C)C)SC1=S	-5.7%	-60.6%	3.16µM*	4.9%	13.4%
COc1ccc(C(=O)Nc2ccc(N3CCOCC3)c(C(F)(F)F)c2)cc1OC	/	/	-1.3%	11.2µM*[quencher]	-5.7%
COC(=O)C1=C(C)NC(C)=C(C(=O)OCCCN2CCC(c3ccccc3)(c3ccccc3)CC2)[C@H]1c1cccc([N+](=O)[O-])c1	-13.3%[21.7 µM]	4.0%	1.0%	-1.2%	7.1%
c1cc2c(cc1C1=NNC(=NC3CC3)SC1)OCCO2	-18.3%	-2.2%	28.2µM*	-4.4%	-0.7%
Cc1ncc2c(c1OC(=O)c1ccccc1)COC(C)(C)OC2	-6.0%	2.5%	0.0%	0.7%	-0.1%
CCCCC[n+]1cccc2c3ccccc3ccc21	1.0%	15.8µM*	-0.1%	-0.5%	8.0%
O=C1N/C(=C/c2ccc(N3CCOCC3)o2)C(=O)N1c1ccccc1	4.0%	23.7%	?	1.2%	-3.0%
O=C1N/C(=C/c2ccc(N3CCCC3)cc2)C(=O)N1c1ccccc1	5.3%	6.2%	15.8µM*	-6.7%	-3.3%
Nc1c(C(=O)c2ccc(Cl)cc2)sc2nsc(SCCN3CCOCC3)c12	-1.4%	13.8%	20µM*	-2.1%	-4.7%
CCCC/C=C\CCCCCCCCO	/	/	/	-2.6%[201 µM]	-1.6%[201 µM]
CCCN1C(=O)/C(=C/c2ccncc2)SC1=S	-5.5%	15.6%	-2.9%	-1.6%	15.3%
COc1ccc(CNCc2ccc3c(c2)n(C)c(=O)n3C)cc1	/	/	1.6%	1.0%	-8.0%
CCc1ccc(C2=NN(S(C)(=O)=O)C(c3cccs3)C2)cc1 (centres undefined)	-10.7%	61.2%	17.8µM*	4.9%	-20.5%
O=C(O)c1ccc(/C=N/N2CCN(Cc3ccc(Cl)cc3)CC2)cc1	17.4%	8.3%	1.1%	0.5%	-6.3%
Cc1ccc(CN(Cc2ccco2)C(=O)COc2ccc(C(C)C)cc2)cc1	/	/	-1.9%	0.0006µM*[quencher]	?
CCOC(=O)c1c(S(=O)(=O)NCC(=O)N2CCN(c3cc(C)ccc3C)CC2)c(C)n(C)c1C	/	/	-2.1%	-11.0%	-4.8%
Cc1ccc2oc(C(=O)Nc3ccc(S(=O)(=O)Nc4nc(C)cc(C)n4)cc3)cc(=O)c2c1	/	/	0.0%	31.6µM*[quencher]	-2.4%
NN(c1ccccc1)c1ccccc1	/	/	/	0.1%[201 µM]	-1.7%[201 µM]
COc1cccc2c1C(=O)c1c(O)c3c(c(O)c1C2=O)C[C@@](O)(C(C)=O)C[C@@H]3O[C@H]1C[C@H](N)[C@H](O)[C@H](C)O1	?	1.58µM*	2.0%	44.7µM*![fluorescent]	22.4µM*!
COc1cccc2c1C(=O)c1c(O)c3c(c(O)c1C2=O)C[C@](O)(C(=O)CO)C[C@@H]3O[C@H]1C[C@H](N)[C@@H](O)[C@H](C)O1	/	-1.4%	/	0.7%	2.6%
O=C(c1cc(-c2ccc(F)cc2)on1)N1CCCC1	0.5%	/	15.8µM*	-1.1%	1.4%
COc1ccc(C(OCC2CO2)c2ccc(OC)cc2)cc1 (centres undefined)	1.7%	-6.2%	0.4%	-2.4%	5.1%
Cc1cc2nc3ccc(=[N+](C)C)cc-3sc2cc1N	?	-32.3%	0.1%	44.7µM*[fluorescent]	7.94µM*
SMILES	CBFb-RUNX1 inh	RGS12 GoLoco inh	Epigenetic derep	TR SRC2 fluor cs	TRb SRC2 PPI
O=C1c2ccccc2C(=O)c2c(NC(=O)c3ccc4c5c(ncnc35)-c3ccccc3C4=O)cccc21	/	2.3%[14.2 µM]	/	/	/
O=C(OCCN1C(=O)c2cccc3c(N4CCOCC4)ccc(c23)C1=O)c1cccc(Cl)c1	-4.3%	38.3%	20µM*	-3.4%	1.8%
O=c1c(O)cccc2cc(O)c(O)c(O)c12	/	3.98µM*!	-1.3%	?	3.6%
CC(=O)Nc1c2c3c(cccc3n(C)c1=O)C(=O)c1ccccc1-2	-5.6%	-2.0%	0.0%	-4.9%	-1.5%
Cc1cc(C)n2nc(SCC(=O)Nc3ccccc3)nc2n1	1.2%	9.4%	-0.9%	-2.2%	-1.5%
Cc1ccccc1NC(=O)/C=C/c1ccc([N+](=O)[O-])s1	-1.1%	-0.8%	3.55µM*	-10.3%	-8.9%
COc1ccc(CCNC(=O)c2csc3c2CCCCC3)c(OC)c1	/	/	2.4%	20µM*[quencher]	-7.2%
Cc1nc(COC(=O)c2ccc(CO)cc2)cs1	1.3%	2.1%	-1.5%	-0.6%	-5.7%
CCCCC(=O)NC(c1ccccc1OC)c1ccc2cccnc2c1O (centres undefined)	-16.2%	11.1%	3.55µM*	-0.3%	2.7%
CCCOCc1cc(CN2CCN(c3ccccc3OC)CC2)c(O)c2ncccc12	/	/	3.55µM*	-2.9%	-0.9%
Cc1ccccc1N1CCN(S(=O)(=O)CC23CCC(CC2NC(=O)C(N)CCS(C)(=O)=O)C3(C)C)CC1 (centres undefined)	10.8%	/	/	2.7%	3.9%
c1ccc(-c2cnn3c(-c4ccccc4)c(-c4ccccc4)nc3n2)cc1	5.5%	-6.4%	2.82µM*	-2.0%	-0.9%
Cc1cc(C)c(NC(=O)CSc2nc3nc(C)cc(C)n3n2)c(C)c1	/	/	1.6%	20µM*[quencher]	-8.7%

Screening results (PubChem)
